# TR SRC2 fluor cs – counter-screen for TRb-SRC2 inhibitors: fluorescence interference; 0.29% of 280,000 active; TRb/SRC2 Texas Red total fluorescence interference; AID 1479; Potency, µM (titrated, usually from 106 µM), without a hit: at the top dose fluorescence change, negative = quenching; active = well fitted curve in either direction with a large enough effect; inconclusive = small, poorly fitted or top-dose-only effect; also: potency is read from the fitted curve at half-maximal effect; % is scaled to controls: 0 for no effect and ±100 for the full control effect
#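 Flags fluorescent or light-absorbing compounds by total fluorescence, S + 2P, at 555 nm excitation and 632 nm emission. Mixture: 20 nM Texas Red SRC2 peptide, 0.6 uM human TRb LBD, 1 uM T3, 5% DMSO; compound exposure 5 h at ambient temperature.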
# ERG Ets-DNA blk – inhibitors of human ERG Ets domain-DNA interaction. P11308. fluorescence polarization, His-ERG Ets domain / labelled DNA. Potency, µM (highest dose often 76.9 µM), without a hit: top-dose FP activity, negative = inhibition, actives largely listed as inhibitors. 0.028% of 370,000 active. AID 624246; active = well fitted inhibition curve with a large enough effect in the polarisation, with a control signal flat; inconclusive = small, poorly fitted or top-dose-only effect, or effect the other way, or a change in a side signal; inactive = no such curve, though single readings can be large or run the other way; the % refers to the polarisation;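 also: polarization taken with two DNA probes labelled with fluorescein and Texas red; potency is read from the fitted curve at half-maximal effect; % of control where 0% means no effect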
#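 His-tagged ERG Ets domain (1 uM in the protein solution; 300mM KCl, 50mM Tris-HCl, 1mM EDTA, 1mM DTT, pH 7.5) received compound, then a probe mix of 5 nM fluorescein-DNA and 100nM Texas-615-DNA. Fluorescence polarization was read for both dyes.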
# RGS12 GoLoco inh-1 – blocks human Gai1 binding to RGS12 GoLoco peptide, red readout. P63096. 0.44% of 230,000 active. Potency, µM (top dose mostly 61.6 µM), for inactives: at the top dose activity, negative = inhibition, actives largely listed as inhibitors. Gai1:RGS12 GoLoco peptide FP, rhodamine, 10 min; active = well fitted inhibition curve with a large enough effect, not every such curve was filed as active; inactive = no such curve, though single readings can be large or run the other way; also: potency is read from the fitted curve at half-maximal effect; % is scaled to controls: 0 for no effect and ±100 for the full control effect; nearly all actives have a fitted effect of over 30% in size
# CBFb RUNX1 block – blocks binding between human CBF-beta and RUNX1 | AlphaScreen CBFb-His/RUNX1-biotin binding, biochemical | Potency, µM (highest dose often 59.8 µM), without a hit: at the top dose activity, negative = inhibition, most hits filed as inhibitors | Q01196+Q13951 | AID 1477 | 230,000 tested, under 10 active; also: % of control where 0% means no effect
#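 CBFb-His/RUNX1-biotin, 30 nM each, preincubated 20 min RT; compound 15 min RT; Ni + streptavidin beads 50 ng each, 90 min RT; AlphaScreen read.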
# TRb-SRC2 inh – inhibitors of human thyroid hormone receptor beta-SRC2 interaction | Potency, µM (doses to about 106 µM), inactives show at the highest dose activity change, negative = inhibition, most hits filed as inhibitors | 0.065% of 280,000 active | AID 1469 | TRbeta-SRC2 peptide binding, fluorescence polarization; receptor liganded with 1 µM T3 | P10828;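 also: potency is read from the fitted curve at half-maximal effect; plate controls were bound peptide for no effect and peptide without receptor for full effect; nearly all actives have a fitted effect of over 50% in size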
#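 Decrease in fluorescence polarization of 20 nM Texas Red SRC2 coactivator peptide flagged inhibition of its binding to 0.6 uM TRb LBD; 1 uM T3 included, incubation 5 hr, ex 555/em 632 nm.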
# RGS12 GoLoco inh-2 – disrupts Gai1 binding to human RGS12 GoLoco peptide; shares compounds with RGS12 GoLoco inh-1; Gai1/rhodamine-RGS12 GoLoco peptide fluorescence polarization; Potency, µM (series often up to 57.1 µM), inactives show at the highest dose activity, negative = inhibition, most hits filed as inhibitors; 50% of 110 active; AID 2390
# Target sequence (O14924 whole entry, looked up): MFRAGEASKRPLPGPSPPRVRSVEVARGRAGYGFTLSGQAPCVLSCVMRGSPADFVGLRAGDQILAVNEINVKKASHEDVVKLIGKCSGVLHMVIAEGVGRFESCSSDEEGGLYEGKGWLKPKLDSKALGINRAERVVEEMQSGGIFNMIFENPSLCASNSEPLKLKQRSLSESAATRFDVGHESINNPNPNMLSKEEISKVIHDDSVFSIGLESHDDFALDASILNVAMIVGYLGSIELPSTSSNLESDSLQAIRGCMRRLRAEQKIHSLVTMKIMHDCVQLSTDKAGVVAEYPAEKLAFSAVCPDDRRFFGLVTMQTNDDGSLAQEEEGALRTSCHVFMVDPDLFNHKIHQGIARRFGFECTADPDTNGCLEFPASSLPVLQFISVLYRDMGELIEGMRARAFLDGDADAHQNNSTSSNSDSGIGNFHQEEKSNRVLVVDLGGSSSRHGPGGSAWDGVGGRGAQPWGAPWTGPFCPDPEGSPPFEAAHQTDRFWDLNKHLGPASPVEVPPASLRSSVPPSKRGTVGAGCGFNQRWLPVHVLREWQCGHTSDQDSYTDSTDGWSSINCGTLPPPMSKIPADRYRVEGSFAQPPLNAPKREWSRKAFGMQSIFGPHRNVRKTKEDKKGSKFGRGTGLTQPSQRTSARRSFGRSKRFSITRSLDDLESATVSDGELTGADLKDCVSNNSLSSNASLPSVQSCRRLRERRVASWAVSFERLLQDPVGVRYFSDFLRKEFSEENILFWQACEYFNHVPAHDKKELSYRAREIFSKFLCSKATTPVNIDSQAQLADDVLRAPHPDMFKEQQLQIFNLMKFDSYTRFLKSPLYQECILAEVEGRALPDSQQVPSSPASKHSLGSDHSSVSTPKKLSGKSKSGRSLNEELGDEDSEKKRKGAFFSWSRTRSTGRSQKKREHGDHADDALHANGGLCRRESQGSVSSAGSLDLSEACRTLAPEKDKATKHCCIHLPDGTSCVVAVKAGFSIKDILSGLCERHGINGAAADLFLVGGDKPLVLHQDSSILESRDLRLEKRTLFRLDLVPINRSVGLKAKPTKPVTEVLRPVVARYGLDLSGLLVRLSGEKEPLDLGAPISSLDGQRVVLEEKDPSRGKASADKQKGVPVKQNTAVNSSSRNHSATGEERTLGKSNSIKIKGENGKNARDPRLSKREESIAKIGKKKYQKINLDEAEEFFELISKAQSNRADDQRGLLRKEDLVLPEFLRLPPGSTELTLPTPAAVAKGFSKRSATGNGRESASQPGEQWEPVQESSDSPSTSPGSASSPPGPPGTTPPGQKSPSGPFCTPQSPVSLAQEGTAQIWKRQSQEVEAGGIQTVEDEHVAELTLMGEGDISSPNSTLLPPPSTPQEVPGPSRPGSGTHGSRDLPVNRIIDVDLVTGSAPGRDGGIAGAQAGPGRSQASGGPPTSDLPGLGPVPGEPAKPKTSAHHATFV
# Active calls of the source: *; ? = inconclusive; / = no result shown; [ ] = another dose, or the depositor's remark. This excerpt belongs to a sample that is enriched for hits. Unless noted, calls follow the shape of the dose curve; as a rule, active = well fitted curve in the direction sought with a large enough effect; inconclusive = small, poorly fitted or top-dose-only effect, or another doubt; inactive = no such curve, though single readings can be large; an effect the other way counts as inactive or inconclusive.
SMILES,TR SRC2 fluor cs,ERG Ets-DNA blk,RGS12 GoLoco inh-1,CBFb RUNX1 block,TRb-SRC2 inh,RGS12 GoLoco inh-2
CCC(C)(C)C(=O)Nc1cc([N+](=O)[O-])ccc1Cl,-2.2%,8.2%,-3.3%,1.1%,-4.4%,/
CCn1c(SCC(=O)N2CCN(c3cccc(Cl)c3)CC2)nc2ccccc2c1=O,0.5%,-2.0%,8.4%,4.9%,-1.4%,7.7%
CCOC(=O)c1ccc(NC(=O)CSc2nccn2C)cc1,0.1%,-17.3%,9.8%,-5.5%,1.5%,36.0%
Nc1ccc2nc3c(=O)n(C4CCCCC4)c(=O)[nH]c3nc2c1,-1.1%,?,25.1µM*,2.2%,3.8%,11.2µM*
CCCCCCCCCCCCCCCC[n+]1cccc2ccccc21,-25.5%,-0.8%,2.24µM*,4.8%,44.7µM*,4.47µM*
O=c1c(-c2cc(-c3ccccc3)nc3c2COc2ccc(Cl)cc2-3)coc2ccccc12,?,-0.4%,/,/,2.4%,/
Nc1ccc2nc3c(=O)n(CCc4ccccc4)c(=O)[nH]c3nc2c1,-9.3%,?,17.8µM*,-11.5%,-6.0%,12.6µM*
COc1cc2[nH]c(=O)n(C3CCCCC3)c(=O)c2cc1OC,0.7%,-3.7%,-2.8%,3.3%,0.1%,/
O=C(O)c1cc(NCc2cc(O)ccc2O)ccc1O,-0.1%,/,6.31µM*,4.3%,-6.7%,2µM*
CCOC(=O)Cc1cc(=O)n2[nH]c(-c3ccccc3)c(-c3ccccc3)c2n1,5.2%,7.1%,70.1%,-19.4%,25.9%,/
CCCCCCCCCCCCCCCC[n+]1ccc(C(N)=O)cc1,-3.3%,11.0%,3.16µM*,-7.5%,-2.2%,?
Cc1cc2nc3c(=O)n(CCc4ccccc4)c(=O)[nH]c3nc2cc1N,-5.0%,-4.5%,7.94µM*,-7.6%,-9.0%,?
CCOC(=O)C1CCCN(C(=O)Cn2sc3nc(C)cc(C)c3c2=O)C1 (centres undefined),-9.3%,1.8%,17.8µM*,-2.4%,-6.7%,?
CCCCn1c(=O)[nH]c2nc3cc(N)ccc3nc2c1=O,2.3%,?,12.6µM*,6.9%,5.7%,8.91µM*
CO[Si](CCCOCC1CO1)(OC)OC (centres undefined),-0.6%[201 µM],/,/,/,0.3%[201 µM],/
c1cc2ccc3ccc4ccc5cccc6c(c1)c2c3c4c56,0.2%[201 µM],/,/,/,-5.1%[201 µM],/
COc1ccc(Cn2nc3n(c2=O)-c2ccccc2OC3)cc1,-21.8%,-9.6%,/,/,-0.1%,/
C=CC(=O)NC(C)(C)CS(=O)(=O)O,-3.2%[201 µM],/,/,/,2.7%[201 µM],/
O=C(O)c1ccc(COc2ccc(/C=N/NC(=O)c3cccs3)cc2)cc1,-0.8%,-3.9%,10µM*,2.2%,0.1%,?
C[C@@]12CCC(=O)C=C1CC[C@H]1C2[C@@H](O)C[C@]2(C)[C@@H]1CC[C@@]2(O)C(=O)CO (some centres undefined),/,/,19.1%[14.2 µM],/,/,/
COc1ccc(C)cc1NC(=O)Cn1c(=O)oc2cc(S(=O)(=O)N3CCCCC3)ccc21,?,-0.7%,/,/,0.8%,/
Cc1cc(C)nc(SCC(=O)Nc2ccc(N3CCOCC3)cc2)n1,-1.6%,2.9%,5.01µM*,4.0%,-1.8%,4.47µM*
O=S(=O)(O)c1cc(S(=O)(=O)O)c2c(N=Nc3ccccc3)c(O)ccc2c1,-14.1%[201 µM],/,/,/,-0.3%[201 µM],/
COC(=O)c1ccc(C(=O)OC)c(NC(=O)CSc2n[nH]c(N)n2)c1,/,-3.1%,/,/,/,/
